Assay outcomes (PubChem BioAssay)
This is a sample that favours compounds with a hit; in the whole collection about 6.8% have one here.
T cruzi growth-1: blocks T. cruzi growth in NIH3T3 culture; 77,000 compounds, 5.9% hits; T. cruzi beta-gal in NIH3T3, GalScreen luminescence, 90 h; inhibition, % at 8.34 µM;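 active = mean inhibition above about 93%, with at least 55% of replicates each passing it, limit read from the data, passing the limit was not always enough; inconclusive = only one of those two conditions holds; inactive = neither condition holds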
Pf Dd2 inh: blocks growth of Plasmodium falciparum Dd2 parasites; P. falciparum Dd2 growth, SYBR Green, 72 h; active compounds read low; activity change, % at 10 µM; 94,000 compounds, 2.3% hits; in the data active = activity change below about -80%; inconclusive = no clear call, values can overlap the other calls
C diff growth: C. difficile growth inhibition; growth activity, negative = inhibition, % at 16 µg/mL (by protocol); 86,000 compounds, 0.25% hits; Clostridium difficile clinical isolate growth, OD600, 24 h; active compounds read low;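 active = mean growth activity at or below -80% and every replicate also at or below -80%; inconclusive = mean at or below -80% but some replicate above -80%; inactive = mean growth activity above -80%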
T cruzi growth-2: blocks T. cruzi growth in NIH3T3 host cells. T. cruzi beta-gal in NIH3T3, GalScreen luminescence, 90 h. 5,600 compounds, 72% hits. inhibition, % at 8.35 µM. shares compounds with T cruzi growth-1;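 active = mean replicate inhibition above about 95% and at least 55% of replicates individually reaching it, limit read from the data; inconclusive = only one of the two criteria is met; inactive = neither criterion is met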
T cruzi growth-3: inhibitors of T. cruzi proliferation | shares compounds with T cruzi growth-1 | AID 651740 | 5,600 compounds, 21% hits | T. cruzi beta-gal in NIH3T3, GalScreen luminescence, 90 h | inhibition, % at 2.09 µM;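 active = mean inhibition above about 95%, with at least 55% of replicates also reaching it, limit read from the data; inconclusive = meets just one of the two conditions; inactive = meets neither condition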
NIH3T3 tox: kills mouse NIH/3T3 fibroblasts; shares compounds with T cruzi growth-1; NIH/3T3 viability, CellTiter-Glo ATP luminescence, 90 h; cytotoxicity (signal decrease), % at 8.35 µM; 5,600 compounds, 14% hits;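 active = mean signal decrease across replicates above about 35% based on untreated-well scatter, with enough replicates individually passing, limit read from the data; inconclusive = no rule stated though some were filed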
NIH3T3 tox 2: NIH/3T3 (mouse) viability loss | shares compounds with T cruzi growth-1 | NIH/3T3 viability, CellTiter-Glo ATP luminescence, 90 h | inhibition, % at 24.9 µM | 5,600 compounds, 56% hits;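 active = mean loss of cell viability signal at or above a set limit, and enough replicates individually reaching it; inconclusive = meets only the mean limit or only the replicate share; inactive = meets neither condition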
A number is an active result; 0 = inactive; ? = inconclusive; - = no result given; + = active, no number.

SMILES	T cruzi growth-1	Pf Dd2 inh	C diff growth	T cruzi growth-2	T cruzi growth-3	NIH3T3 tox	NIH3T3 tox 2
CNC[C@@H]1Oc2cc(C#CCOC)ccc2S(=O)(=O)N([C@@H](C)CO)C[C@@H]1C	-	0	0	-	-	-	-
C/C=C/c1ccc2c(c1)O[C@@H](CN(C)Cc1cncnc1)[C@@H](C)CN([C@H](C)CO)S2(=O)=O	-	0	0	-	-	-	-
C[C@H](O)C#Cc1ccc2c(c1)O[C@@H](CN(C)Cc1ccncc1)[C@H](C)CN([C@H](C)CO)S2(=O)=O	113.1	0	0	99.5	0	0	38.9
CC(C)CC#Cc1ccc2c(c1)O[C@@H](CN(C)Cc1ccc(F)cc1)[C@@H](C)CN([C@H](C)CO)S2(=O)=O	0	0	0	-	-	-	-
CCCNC(=O)C[C@H]1C[C@@H]2c3cc(NC(=O)Nc4ccc(OC)cc4)ccc3O[C@@H]2[C@@H](CO)O1	0	0	0	-	-	-	-
C[C@@H]1CCCCO[C@@H](CN(C)Cc2ccncc2)[C@H](C)CN([C@H](C)CO)C(=O)c2cc(NC(=O)Nc3ccccc3)ccc2O1	0	0	0	-	-	-	-
C[C@@H]1CN([C@@H](C)CO)S(=O)(=O)c2ccc(C#Cc3ccccc3F)cc2O[C@H]1CN(C)C(=O)Cc1ccncc1	-	0	0	-	-	-	-
C[C@H]1CN([C@@H](C)CO)C(=O)c2cc(NS(=O)(=O)c3ccccc3)ccc2O[C@@H]1CN(C)Cc1ccc(C(F)(F)F)cc1	104	0	0	0	0	0	39
COc1ccc(S(=O)(=O)N2CCCCN3[C@@H](CO)[C@@H](c4ccc(C5=CCCCC5)cc4)[C@@H]3C2)cc1	0	0	0	-	-	-	-
COCC(=O)Nc1ccc2c(c1)C(=O)N(C)C[C@H](OC)[C@H](C)CN(Cc1cccnc1)[C@H](C)CO2	0	0	-	-	-	-	-
COc1cc(CN2CC3(CCN(C(C)=O)CC3)c3c([nH]c4cc(OC)ccc34)[C@H]2CO)cc(OC)c1	-	0	0	-	-	-	-
C[C@H](CO)N1C[C@H](C)[C@@H](CN(C)Cc2cccnc2)Oc2cc(Br)ccc2S1(=O)=O	111.1	0	0	0	0	0	39.5
C[C@@H]1CN([C@@H](C)CO)S(=O)(=O)c2ccc(C#CCC3CCCC3)cc2O[C@@H]1CN(C)C(=O)CN(C)C	0	0	0	-	-	-	-
O=C(Cc1ccccc1)N1CC2(C1)[C@H](c1ccccc1)[C@@H](CO)N2S(=O)(=O)Cc1ccccc1	-	0	0	-	-	-	-
C[C@@H]1CN([C@@H](C)CO)C(=O)c2cc(NC(=O)Cc3cn(C)c4ccccc34)ccc2O[C@@H]1CN(C)Cc1ccc(Oc2ccccc2)cc1	93.3	0	0	96.0	?	0	75.6
C[C@@H]1CCCCO[C@@H](CN(C)Cc2ccccc2)[C@@H](C)CN([C@@H](C)CO)C(=O)c2cc(NS(=O)(=O)c3ccc(Cl)cc3)ccc2O1	?	0	0	95	108	0	104
O=S(=O)(c1ccccc1F)N1CC[C@@H]2[C@H](CO)Nc3ccc(-c4cccc(F)c4)cc3[C@@H]21	0	0	0	-	-	-	-
CO[C@@H]1CN(C)C(=O)c2cc(NC(=O)c3cc(C)on3)ccc2OC[C@@H](C)N(C(=O)C2CC2)C[C@H]1C	0	0	0	-	-	-	-
CC(C)NC(=O)Nc1ccc2c(c1)C(=O)N([C@H](C)CO)C[C@H](C)[C@@H](CN(C)C(=O)Nc1ccc(C(F)(F)F)cc1)OCCCC[C@H](C)O2	98	0	0	98	0	0	0
C[C@@H]1CN([C@H](C)CO)C(=O)c2c(c3ccccc3n2C)-c2ccccc2CO[C@@H]1CN(C)S(=O)(=O)c1ccc(C#N)cc1	0	0	-	-	-	-	-
O=C(C[C@H]1CC[C@H](NS(=O)(=O)c2ccccc2)[C@H](CO)O1)NCCN1CCCCC1	0	0	0	-	-	-	-
COc1ccc(CN(C)C[C@H]2OCCCC[C@@H](C)Oc3ccc(NS(=O)(=O)c4ccccc4)cc3C(=O)N([C@H](C)CO)C[C@H]2C)cc1	0	0	0	-	-	-	-
O=C(C1CCC1)N1CCCCN2[C@H](CO)[C@H](c3ccc(C#CC4(O)CCCC4)cc3)[C@H]2C1	101	0	0	?	0	0	0
OC[C@H]1[C@H](c2ccc(C#Cc3ccccc3)cc2)[C@@H]2CN(Cc3cncnc3)CCCCN12	104.1	0	0	107.1	0	44.5	104.7
C[C@H]1CN([C@@H](C)CO)S(=O)(=O)c2ccc(C3=CCCC3)cc2O[C@@H]1CN(C)C(=O)Nc1ccc2c(c1)OCO2	109	0	0	96	0	0	28
SMILES	T cruzi growth-1	Pf Dd2 inh	C diff growth	T cruzi growth-2	T cruzi growth-3	NIH3T3 tox	NIH3T3 tox 2
C[C@@H]1CN([C@H](C)CO)S(=O)(=O)c2ccc(C#CC3CCCC3)cc2O[C@H]1CN(C)Cc1cccnc1	97.1	-81.7	0	0	?	0	104.6
O=C(Nc1cc(F)ccc1F)N[C@H]1CC[C@H](CCNC(=O)c2cnccn2)O[C@@H]1CO	0	0	-	-	-	-	-
C/C=C/c1ccc2c(c1)O[C@H](CN(C)C(=O)Nc1cccc(F)c1)[C@H](C)CN([C@@H](C)CO)S2(=O)=O	0	0	0	-	-	-	-
COc1ccccc1S(=O)(=O)N(C)C[C@@H]1Oc2cc(/C=C/c3ccccc3)ccc2S(=O)(=O)N([C@H](C)CO)C[C@@H]1C	127.9	?	0	100.1	103.4	0	28.8
O=C(c1ccccn1)N1CC[C@H]2[C@H](CO)Nc3ccc(-c4ccc(F)cc4)cc3[C@H]21	?	0	0	108	98	0	29
COc1ccc(-c2ccc([C@H]3[C@@H](C#N)N(C(=O)C4CC4)[C@H]3CO)cc2)cc1	105.0	0	0	0	0	0	0
CCCNC(=O)N1C[C@@H](C)[C@H](OC)CN(C)C(=O)c2cc(NC(=O)C3CCC3)ccc2OC[C@H]1C	0	-	-	-	-	-	-
CCC(=O)Nc1ccc2c(c1)OC[C@H](C)N(Cc1ccccn1)C[C@@H](C)[C@@H](OC)CN(C)C2=O	0	0	-	-	-	-	-
CNC[C@H]1Oc2c(NC(=O)Nc3cccc4ccccc34)cccc2C(=O)N([C@@H](C)CO)C[C@H]1C	-	0	0	-	-	-	-
C[C@@H]1CCCCO[C@H](CN(C)C(=O)Nc2ccc(F)cc2)[C@H](C)CN([C@@H](C)CO)C(=O)c2cc(NC(=O)Cc3ccccc3)ccc2O1	103	-82	0	104	0	0	0
COCC#Cc1cnc2c(c1)C(=O)N([C@@H](C)CO)C[C@H](C)[C@@H](CN(C)C(=O)C1CC1)O2	0	0	-	-	-	-	-
COc1ccc(C#Cc2cnc3c(c2)C(=O)N([C@@H](C)CO)C[C@H](C)[C@@H](CN(C)C)O3)cc1	0	0	0	-	-	-	-
C[C@H]1CCCCO[C@@H](CN(C)C(=O)Cc2ccccc2)[C@@H](C)CN([C@@H](C)CO)C(=O)c2cc(NS(=O)(=O)c3ccccc3)ccc2O1	-	0	-	-	-	-	-
